Gal4-VP16 FLuc – VP16 counterscreen qHTS for inhibitors of ROR gamma transcriptional activity; Drosophila S2 Gal4-VP16 UAS-luciferase, luminescence, 20 h; Potency, µM (top dose mostly 53.6 µM), for the others: at the highest dose activity, negative = inhibition, hits mostly inhibitors; 3.5% of 310,000 active; AID 2546, 2010;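 note: Gal4-VP16 expression switched on by copper sulfate through the metallothionein promoter; nearly all actives have a fitted effect of over 50% in size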
TDP1 block – qHTS Assay for Inhibitors of Tyrosyl-DNA Phosphodiesterase (TDP1) | Tyrosyl-DNA phosphodiesterase 1 (Homo sapiens), Q9NUW8 | 0.28% of 350,000 active | recombinant TDP1, AlphaScreen DNA substrate cleavage | Potency, µM (top dose mostly 130 µM), inactives show top-dose activity change, negative = inhibition, most hits filed as inhibitors; note: nearly all actives have a fitted effect of over 40% in size
Target sequence (Q9NUW8 whole entry, looked up): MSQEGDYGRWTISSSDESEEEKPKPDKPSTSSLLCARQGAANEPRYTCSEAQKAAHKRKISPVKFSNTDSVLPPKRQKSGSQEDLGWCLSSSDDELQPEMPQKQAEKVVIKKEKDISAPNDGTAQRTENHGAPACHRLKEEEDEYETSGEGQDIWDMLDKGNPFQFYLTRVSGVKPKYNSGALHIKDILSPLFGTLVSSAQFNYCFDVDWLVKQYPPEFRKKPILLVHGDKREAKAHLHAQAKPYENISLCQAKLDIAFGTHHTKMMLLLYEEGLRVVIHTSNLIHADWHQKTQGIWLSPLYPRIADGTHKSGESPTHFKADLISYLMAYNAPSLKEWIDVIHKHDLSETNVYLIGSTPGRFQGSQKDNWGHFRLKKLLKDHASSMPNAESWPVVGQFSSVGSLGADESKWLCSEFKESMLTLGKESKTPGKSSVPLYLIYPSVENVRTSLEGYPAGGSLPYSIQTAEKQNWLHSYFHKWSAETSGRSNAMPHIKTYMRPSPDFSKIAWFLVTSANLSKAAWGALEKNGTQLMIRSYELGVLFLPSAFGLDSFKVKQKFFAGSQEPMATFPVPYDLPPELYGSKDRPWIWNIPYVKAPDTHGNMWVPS
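Signal: AlphaScreen proximity between streptavidin donor and anti-FITC acceptor beads on intact substrate. Reaction: Tdp1 1 nM, substrate 15 nM final, 5 min RT after 15 min compound preincubation.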
DT40 TDP1 CPT – qHTS for Inhibitors of human tyrosyl-DNA phosphodiesterase 1 (TDP1): qHTS in cells in presence of CPT | Potency, µM (series often up to 46.2 µM), for the others: at the top dose activity change, negative = growth inhibition, actives largely listed as inhibitors | chicken DT40 Tdp1-/-;hTDP1 cells + 20 nM CPT, ATP luminescence, 48 h | 12% of 420,000 active; note: nearly all actives have a fitted effect of over 55% in size
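Chicken DT40 Tdp1-/- cells stably complemented with human TDP1 were seeded at 400 cells/well in medium containing 20 nM camptothecin, exposed to pin-transferred compounds, and grown at 37 °C for at least 48 hr. Viability was read as ATP luminescence.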
RORgamma inh – qHTS for inhibitors of ROR gamma transcriptional activity; Drosophila S2 Gal4-RORgamma UAS-luciferase reporter, 20 h; Nuclear receptor ROR-gamma (Mus musculus), P51450; Potency, µM (titrated, usually from 53.6 µM), for the others: at the top dose activity change, negative = inhibition, actives largely listed as inhibitors; 5.4% of 310,000 active; note: nearly all actives have a fitted effect of over 60% in size
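Luciferase reporter read in Schneider cells carrying Gal4-RORγ (mouse) and UAS-Photinus luciferase; cells given compound 1 h before 700 uM copper sulfate induction, then incubated 20 h at ambient temperature.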
DT40 TDP1 no CPT – qHTS for Inhibitors of human tyrosyl-DNA phosphodiesterase 1 (TDP1): qHTS in cells in absence of CPT; DT40 Tdp1-/- hTDP1 cells, no CPT, ATP luminescence, 48 h; Potency, µM (series often up to 46.2 µM), inactives show at the top dose activity change, negative = growth inhibition, hits mostly inhibitors; 15% of 420,000 active; AID 686978, 2013; note: nearly all actives have a fitted effect of over 55% in size
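Chicken DT40 Tdp1-/- cells complemented with human TDP1, screened without camptothecin (DMSO vehicle only), 400 cells/well. Compounds pin-transferred, cells incubated at 37 °C for at least 48 hr. Growth read as ATP-dependent luminescence (CellTiter-Glo, 30 min at RT).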
An asterisk follows results filed as active. Compounds with a hit are over-represented: about 19% of the library has one in this group of screens. Calls come from the whole dose curve; as a rule, active = well fitted curve in the direction sought with a large enough effect; inconclusive = small, poorly fitted or top-dose-only effect, or another doubt; inactive = no such curve, though single readings can be large; an effect the other way counts as inactive or inconclusive. % is set by controls: 0 for no effect and ±100 for the full control effect; potency is the fitted concentration of half-maximal effect.

How did COc1ccc(CNc2nc(C)c([N+](=O)[O-])c(C)c2C#N)cc1 do in these assays?
Gal4-VP16 FLuc: -6.4%; TDP1 block: -2.6%; DT40 TDP1 CPT: 18.4µM*; RORgamma inh: -21.2%; DT40 TDP1 no CPT: inconclusive

How did CCCCN(C)C(=O)c1sc(=O)n(Cc2c(C)noc2C)c1C do in these assays?
DT40 TDP1 CPT: -20.8%; DT40 TDP1 no CPT: -16.1%

How did COc1cc(NC(=S)NC(=O)c2c(OC)cccc2OC)ccc1NC(=O)c1cccs1 do in these assays?
Gal4-VP16 FLuc: -6.1%; TDP1 block: 5.9%; DT40 TDP1 CPT: 10.3µM*; RORgamma inh: inconclusive; DT40 TDP1 no CPT: 9.2µM*

What do the screens show for `CC(C)c1ccc(CN(Cc2ccco2)c2cnc(S(C)(=O)=O)nc2C(=O)Nc2ccccc2)cc1`?
TDP1 block: 3.6%; DT40 TDP1 CPT: 18.4µM*; DT40 TDP1 no CPT: 11.6µM*

What do the screens show for `COc1cc(OC)cc(C(=O)NCC(=O)NCCN2C(=O)S/C(=C\c3ccc4c(c3)OCO4)C2=O)c1`?
DT40 TDP1 CPT: inconclusive; DT40 TDP1 no CPT: 18.4µM*

What do the screens show for `COc1cc2nc(CC(C)C)n(NC(=O)c3ccccc3)c(=O)c2cc1OC`?
Gal4-VP16 FLuc: -4.5%; TDP1 block: 4.2%; DT40 TDP1 CPT: -7.2%; RORgamma inh: -2.6%; DT40 TDP1 no CPT: -28.9%

How did COc1ccc(-c2cc(C(F)(F)F)nc(SCC(=O)N(C)Cc3ccccc3)n2)cc1 do in these assays?
TDP1 block: -1.1%; DT40 TDP1 CPT: 23.1µM*; DT40 TDP1 no CPT: inconclusive

How did Cc1ccc(/C=C2/SC(=S)N(CCC(=O)N3CCN(C)CC3)C2=O)cc1 do in these assays?
Gal4-VP16 FLuc: 6.5%; TDP1 block: 3.6%; DT40 TDP1 CPT: inconclusive; RORgamma inh: -28.7%; DT40 TDP1 no CPT: 18.4µM*

Results for O=C(Nc1cccnc1)c1ccc(CN2CCc3ccccc3C2)cc1 ?
Gal4-VP16 FLuc: 5.8%; TDP1 block: 2.0%; DT40 TDP1 CPT: inconclusive; RORgamma inh: 32.5%; DT40 TDP1 no CPT: 16.4µM*

How did CCN(CC)S(=O)(=O)c1ccc(N2CCOCC2)c(NC(=O)c2ccc(OC)c([N+](=O)[O-])c2)c1 do in these assays?
Gal4-VP16 FLuc: 3.3%; TDP1 block: 1.2%; DT40 TDP1 CPT: -1.7%; RORgamma inh: 21.2%; DT40 TDP1 no CPT: -10.8%

Results for O=C(NCc1ccc2c(c1)OCO2)c1nc(S(=O)(=O)Cc2ccccc2)ncc1Cl ?
Gal4-VP16 FLuc: inconclusive; TDP1 block: 6.4%; DT40 TDP1 CPT: 2.59µM*; RORgamma inh: inconclusive; DT40 TDP1 no CPT: 4.11µM*

What do the screens show for `O=S(=O)(NC(=S)NC1CCCCC1)c1cccs1`?
Gal4-VP16 FLuc: -83.7%; TDP1 block: 0.0%; DT40 TDP1 CPT: 6.8%; RORgamma inh: 11.2µM*; DT40 TDP1 no CPT: -14.4%

How did COc1ccc(-c2noc(CCC(=O)NCCN3CCN(c4ccccc4F)CC3)n2)cc1 do in these assays?
Gal4-VP16 FLuc: inconclusive; TDP1 block: -4.7%; DT40 TDP1 CPT: 16.4µM*; RORgamma inh: 10.2%; DT40 TDP1 no CPT: 14.6µM*

How did CCOC(=O)c1cc2c(n(-c3ccc(Cl)cc3)c1=O)CCCC2=O do in these assays?
Gal4-VP16 FLuc: -5.7%; TDP1 block: 0.0%; DT40 TDP1 CPT: -0.4%; RORgamma inh: -6.3%; DT40 TDP1 no CPT: -8.8%

How did Cn1cccc1/C=C1\CCC/C(=C\c2cccn2C)C1=O do in these assays?
Gal4-VP16 FLuc: 5.0%; TDP1 block: 11.8%; DT40 TDP1 CPT: inconclusive; RORgamma inh: inconclusive; DT40 TDP1 no CPT: 29.1µM*

Results for Cc1ccccc1NC(=O)c1c(C)oc2ccc(O)c(CN3CCCCCC3)c12 ?
TDP1 block: 3.7%; DT40 TDP1 CPT: 23.1µM*; DT40 TDP1 no CPT: 20.6µM*

How did CSc1nn(Cc2cccc(Cl)c2)c(N(C(C)=O)C(C)=O)c1S(=O)(=O)c1ccccc1 do in these assays?
TDP1 block: -2.7%; DT40 TDP1 CPT: inconclusive; DT40 TDP1 no CPT: 20.6µM*

Results for O=C(NC(=S)Nc1cccc2cnccc12)c1ccccc1 ?
Gal4-VP16 FLuc: inconclusive; TDP1 block: -1.2%; DT40 TDP1 CPT: inconclusive; RORgamma inh: 10µM*; DT40 TDP1 no CPT: inconclusive

How did CN(C)S(=O)(=O)N1CCCC(C(=O)c2ccc(-c3ccccc3)c(F)c2)C1 (stereo not given) do in these assays?
Gal4-VP16 FLuc: inconclusive; DT40 TDP1 CPT: 16.4µM*; RORgamma inh: inconclusive; DT40 TDP1 no CPT: 14.6µM*

How did CCOC(=O)c1ccc(S(=O)(=O)NNC(=O)c2cccc(N(C)C)c2)cc1 do in these assays?
Gal4-VP16 FLuc: 8.0%; TDP1 block: 0.0%; DT40 TDP1 CPT: 0.6%; RORgamma inh: 29.7%; DT40 TDP1 no CPT: 27.6%

Results for CCOc1ccc(CCNC(=O)c2ccc(-c3nc(CSc4ccccc4)c(C)o3)cc2)cc1 ?
TDP1 block: 8.5%; DT40 TDP1 CPT: -11.9%; DT40 TDP1 no CPT: -27.2%

Results for CN(CCO)C(=O)c1cn(C2CCN(Cc3cccc4ccccc34)CC2)nn1 ?
DT40 TDP1 CPT: -8.5%; DT40 TDP1 no CPT: -19.9%

Results for Cn1c(=O)c2c(nc(SCC(=O)OCc3ccccc3)n2C)n(C)c1=O ?
Gal4-VP16 FLuc: 0.0%; TDP1 block: 8.3%; DT40 TDP1 CPT: 8.5%; RORgamma inh: -13.1%; DT40 TDP1 no CPT: -0.1%

Results for Cc1c(C(=O)O)cccc1-c1ccc(/C=N/Nc2ccc(Br)cc2)o1 ?
Gal4-VP16 FLuc: -7.8%; TDP1 block: -5.3%; DT40 TDP1 CPT: -3.8%; RORgamma inh: 30.9%; DT40 TDP1 no CPT: -24.6%

Results for Cc1ccc(S(=O)(=O)Cc2ccc(C(=O)NCc3ccc4c(c3)OCO4)o2)cc1 ?
Gal4-VP16 FLuc: inconclusive; TDP1 block: -4.6%; DT40 TDP1 CPT: inconclusive; RORgamma inh: -22.9%; DT40 TDP1 no CPT: -28.4%

What do the screens show for `CC(C)c1ccc(/C=C2\SC(=O)N(CC(=O)NCCCn3ccnc3)C2=O)cc1`?
Gal4-VP16 FLuc: inconclusive; TDP1 block: 8.8%; DT40 TDP1 CPT: inconclusive; RORgamma inh: inconclusive; DT40 TDP1 no CPT: 14.6µM*

Results for Cc1ccc(S(=O)(=O)Nc2c(C)n(C)n(-c3ccccc3)c2=O)cc1C(=O)NCc1ccccc1 ?
TDP1 block: 1.6%; DT40 TDP1 CPT: inconclusive; DT40 TDP1 no CPT: inconclusive

How did Cc1cc(C)c(S(=O)(=O)n2c([N+](=O)[O-])cnc2C)cc1C do in these assays?
Gal4-VP16 FLuc: -5.5%; TDP1 block: 2.7%; DT40 TDP1 CPT: 7.1%; RORgamma inh: 8.0%; DT40 TDP1 no CPT: 6.7%

What do the screens show for `COc1cc(OC)c(NS(=O)(=O)c2ccc3c(c2)NC(=O)CO3)cc1Cl`?
Gal4-VP16 FLuc: -13.6%; TDP1 block: 4.2%; DT40 TDP1 CPT: 18.4µM*; RORgamma inh: inconclusive; DT40 TDP1 no CPT: inconclusive

Screening results deposited in PubChem by National Center for Advancing Translational Sciences (NCATS).
